# Screening data (PubChem)
# aSyn 5UTR act – Activators via SNCA 5'UTR binding, MLPCN; alpha-synuclein 5'UTR reporter, activators screen; activity score, % (tested at 7.5 µM), hits read low; 300,000 tested, 7.1% active; in the data active = activity score below about -60%
# Active calls of the source: *. A selection follows.
SMILES,aSyn 5UTR act
COc1cccc(NC(=O)COc2cc(O)c3c(c2)OC(C)(C)CC3=O)c1,-87*
O=C(NC(=S)Nc1ccccc1[N+](=O)[O-])c1ccccc1,-136*
CCN1CCN(c2ccc(NC(=O)c3ccc4c(c3)[nH]c(=O)n4Cc3ccc(F)cc3)cc2)CC1,-68*
Clc1ccc(-n2ncc3c(NCc4ccco4)ncnc32)cc1,-227*
Cc1ccc(-c2nc(N/N=C/c3ccccc3[N+](=O)[O-])c3ccccc3n2)cc1,-267*
COc1ccc(S(=O)(=O)n2ccc(-c3cnc(-c4ccccc4)s3)n2)cc1,-140*
CCn1c(SCC(=O)c2ccccc2)nnc1-c1cnccn1,-78*
O=C(Nc1ccc(F)cc1F)Nc1ccc(F)cc1F,-87*
COc1cccc(NC(=O)c2nnn(CCc3ccccc3)c2N)c1,-127*
O=c1oc2ccccc2n1CCCOc1ccccc1,-73*
COc1ccc(-c2cn3cc(C)ccc3n2)cc1F,77
c1nc(Nc2ccc(N3CCOCC3)cc2)c2ccsc2n1,-63*
COC(=O)CSc1nc(-c2ccccc2)cc(-c2ccco2)c1C#N,-64*
CCOC(=O)/C(C#N)=C1/C=CN(c2ccccc2)C=N1,-79*
CC[C@H]1OC(=O)C[C@@H](O)[C@H](C)[C@@H](O[C@@H]2O[C@H](C)C[C@H](N(C)C)[C@H]2O)[C@@H](CC=O)C[C@@H](C)C(=O)C=C[C@]2(C)O[C@H]2[C@@H]1C,-147*
CC1=Nc2cc(C(=O)NCC3CCCO3)ccc2Sc2ccc(Br)cc21 (centres undefined),-113*
CC(C)c1ccc(-c2nnc(N)s2)cc1,-102*
O=C(Nc1ccc([N+](=O)[O-])cc1)c1cc(Cl)sc1Cl,-76*
COC(=O)c1ccc(C)c(NS(=O)(=O)c2ccc(OC)cc2)c1,82
CCN1C(=O)c2cccc3c(NC(=O)c4ccc5c(c4)OCCO5)ccc1c23,-79*
C=C1[C@@H](C)C2[C@H](Cc3ccccc3)NC(=O)[C@]23OC(=O)CC[C@H](O)CCC[C@H](C)C/C=C/[C@H]3[C@@H]1O (some centres undefined),80
CCOC(=O)C1CCN(C(=O)CCc2c(C)nc3cc(-c4ccccc4)nn3c2C)CC1,66
NC(=O)c1c(NC(=O)c2ccc(F)cc2)sc2c1CCC2,-184*
COc1cccc(Nc2nc(-c3sc(C)nc3C)cs2)c1,-103*
COc1ccc(NC(=O)c2sc3nc(C)cc(C)c3c2N)cc1,-172*
SMILES,aSyn 5UTR act
O=C(Nc1cccc(F)c1)Nc1cccc(Cl)c1,-84*
OCCn1c(-c2ccc3c(c2)OCO3)csc1=Nc1ccccc1,-97*
C/C(=C\C(=O)c1ccc(Br)cc1)NCc1ccccc1,-113*
CC(=O)OCCCN1c2ccccc2Nc2nnc(-c3ccccc3)cc21,-155*
CCOC(=O)Nc1ccc2c(COC(=O)c3ccccc3O)cc(=O)oc2c1,-83*
O=C(NC(=S)NCCO)c1sc2ccccc2c1Cl,-143*
O=C(Nc1ccc(Br)cc1)c1ccccc1Br,-200*
Cc1nc(-c2cc(-c3ccc(Cl)cc3)no2)cs1,-137*
C/C(N)=C(/C#N)C(=O)CSc1nn(-c2ccc(Cl)cc2)c(=S)s1,-74*
CC(Sc1nncn1C)C(=O)Nc1nnc(-c2ccccc2)s1 (centres undefined),-83*
O=[N+]([O-])c1ccc(Sc2cccc[n+]2[O-])c2nonc12,85
c1ccc(SCCN2CCc3ccccc3C2)cc1,-97*
COC(=O)c1[nH]c2c(c1C)C(=O)CC(c1cccs1)C2 (centres undefined),85
CC(C)CC(=O)NC(c1cccs1)c1ccc2cccnc2c1O (centres undefined),74
Cc1ccc(SCC(=O)Nc2nccs2)cc1,-107*
COCCn1c(C)cc(C2=NNC(=Nc3ccccc3F)SC2)c1C,91
COc1ccccc1C(=O)N/C(N)=N/c1nc2ccccc2o1,-70*
Clc1nc(-c2ccccn2)nc2scc(-c3ccccc3)c12,-206*
c1ccc(-n2ncc3c(NCc4cccs4)ncnc32)cc1,-162*
COCCNC(=O)c1cc2c(s1)-c1ccc(Cl)cc1SC2,-104*
CCOC(=O)c1csc(NC(=O)c2ccccc2)n1,-158*
CN[C@H]1CCc2cc(OC)c(OC)c(OC)c2-c2ccc(N(C)CC(OC)OC)c(=O)cc21,70
NC(=O)c1ccc(NC(=O)c2ccc3c(c2)OCO3)cc1,-139*
CCCCOc1ccc(C(=O)C(CN2CCOCC2)c2ccccc2)cc1 (centres undefined),-134*
COc1cc2c(cc1NC(=O)c1cccc(F)c1)CCCC2,-76*
SMILES,aSyn 5UTR act
O=C(NCCSCc1ccco1)Nc1ccc(Cl)cc1,-134*
Cc1ccc(C(=O)NC(=S)Nc2cc(-c3nc4ccccc4s3)ccc2C)cc1,-95*
C/C(=N\Nc1ccccn1)c1cccs1,-148*
CCCNC(=O)Cn1cnc2sc(C(=O)Nc3ccc4c(c3)OCO4)c(C)c2c1=O,-63*
O=C(NCc1cccnc1)c1cc(-c2ccco2)on1,-72*
COc1ccc(C(=O)O/N=C(\N)c2ccccc2)cc1OC,-180*
COc1ccc(Nc2oc(-c3ccc(OC)cc3)nc2C#N)cc1,-132*
O=C(CNC(=O)c1ccccc1O)N/N=C/c1cc(Br)ccc1OC(=O)/C=C/c1ccco1,68
CCOC(=O)CSC1=C(C#N)C(C)C2=C(CCCC2=O)N1 (centres undefined),-62*
C=C(C)C1CC=C(C)/C(=N/NC(=O)c2ccoc2C)C1 (centres undefined),-150*
O=C(COc1ccccc1N1C(=O)c2ccccc2C1=O)c1ccc(Cl)cc1,-87*
CN1CCC(C2(O)c3ccccc3CCc3ccccc32)CC1,-62*
Cc1ccnc(NC(=O)c2ccccc2NC(=O)c2ccc(Cl)cc2Cl)c1,69
CCOC(=O)/C(C#N)=C1/C=CN(c2ccc(C)cc2)C=N1,-97*
O=C(Nc1cnc2sc3c(n2c1=O)CCCC3)c1ccc(F)cc1,-105*
Cc1cc(-c2nc3ncccc3o2)ccc1NC(=S)NC(=O)c1ccco1,-67*
N#C/C(=C1/CCCCCN1)c1nc2ccccc2s1,-73*
COc1ccc(CNc2nc3nc(C)c(Cl)c(C)n3n2)cc1,-65*
O=C(Nc1cccc(O)c1)c1ccc(Br)c(S(=O)(=O)N2CCCCC2)c1,-70*
Cc1csc(N/N=C/c2ccccc2F)n1,-200*
COc1cc(O)oc1C=Nc1ccc(Cl)cc1,-64*
Cc1nc2c(ccc3nc(NC(=O)c4ccc5c(c4)OCCO5)sc32)s1,-117*
Brc1ccc(-c2nc(-c3cccnc3)no2)o1,-164*
CCn1cc(Cl)c(C(=O)Nc2cccc(C(F)(F)F)c2)n1,-105*
O=C(OCn1ncc(Br)c(Br)c1=O)c1ccc(F)cc1,64
SMILES,aSyn 5UTR act
CCCC(=O)NC(c1ccc(OC)cc1)c1ccc2cccnc2c1O (centres undefined),129
C/C(=N\N=C\c1ccccc1F)c1nnn(-c2nonc2N)c1C,-79*
COc1cc2[nH]c(C(=O)N3CCc4ccccc43)cc2c(OC)c1OC,-93*
Cn1cnc2cc(NCc3ccccc3Cl)ccc21,-92*
Cc1[nH]c2ccccc2c1N=Nc1cccc(C(=O)O)c1,-96*
O=C(NC(=S)Nc1cccc(Cl)c1N1CCCC1)c1ccc(-c2cccc([N+](=O)[O-])c2)o1,-63*
O=C(c1ccc([N+](=O)[O-])cc1)n1nc(-c2ccccc2)nc1NCc1ccccc1,-67*
Cc1nc2ccccc2c(=O)n1/N=C/c1ccc([N+](=O)[O-])o1,-64*
CCC1(C)N=C(c2ccc3c(c2)OCO3)CC(c2ccccc2O)N1 (centres undefined),-286*
CCCCOC(=O)Nc1cccc(Cl)c1C,-104*
CC(=O)Nc1ccc(Nc2c3c4c(cccc4n(C)c2=O)C(=O)c2ccccc2-3)cc1,59
O=C(Nc1ccccn1)c1ccc2c(c1)S(=O)(=O)c1ccccc1C2=O,-90*
Oc1[nH]c2ccccc2c1C=Nc1ccc2c(c1)OCCO2,-76*
